Reference: the OligoGym collection

Biological target: FEZ1
Assay: pooled miR-30 sensor sort-seq; sequence = guide strand
Conditions: shRNA

Sequence | sensor-assay potency score (higher = more potent)
ATGAACCATAGAAACACTGGGG | -0.474
TTTATTTCAAAATTAGTCTTAA | -0.684
ATTACTAGCACTAGAAGCCAAC | -1.45
TTGTCTGTCAGAGCATCCCAAA | -1.44
TTTAAATACATGTCGGAGGTTA | 0.312
TTGAAGCTGATTATTTCGGAAG | -0.859
TGAACCATAGAAACACTGGGGC | 0.345
TGAACCTCAATAAGCACCGTGA | -0.29
TCAAACTCCAGCTCGTCCCGGC | 0.386

Biological target: FFAR2
Assay: as above
Conditions: shRNA

Sequence | sensor-assay potency score (higher = more potent)
TCGGTGAAGTTCTCGTAGCAGG | -0.822
TCTCGTAGCAGGTAATTTCATT | -0.802
TTGAGTGAACTGAACACCACGG | 0.516
TTATCGGTGAAGTTCTCGTAGC | -0.593
TAGCAGGTAATTTCATTGCCAC | -0.783
TAAGCCATGAGGATCAAGGAGC | -1.02
TTCTCCTTGACCCACACCCCTG | -1.59
TTCATTGCCACTTCTGACCTGC | 0.752
TAGATGCTGCTGTAGAAGCCAA | -0.865
TTTTTCTCTGGTGATACCCCAC | -0.286
TCGTGTTCAAGTATTGAACGAT | -0.455
TGAGTGAACTGAACACCACGGC | 0.269

Biological target: FGA
Assay: as above
Conditions: shRNA

Sequence | sensor-assay potency score (higher = more potent)
TTCAGTGATCCATCCATTCTTT | -0.0325
TAACTCCATTCTCATCTGCGGC | -1.53
TAAGTCTTTGGCAATGACCTGT | 0.441
TATTGTTCTTCTGATATTCAAA | -1.2
TTGACTTCATCAATCAACCCTT | -0.0172
TTGTAGTCTTGCCAGGTCCGGT | -0.917
TTGTAGAGAATCTCAACTGCTT | 0.304
TCAAAGACTAATATGTCTCAGG | -0.257
TCAATCAACCCTTTCATCCTGC | 0.452
TAAAATTCAGTGATCCATCCAT | 0.455
TTAGGTTGTAGAGAATCTCAAC | -0.726
TTTCTCTCCACTTCTCTAGCAA | 0.384
TTCTATGACTTTGCGCTTCAGG | -0.597
TTCTGCACAGTTCTCTTCCCAC | -0.744
TTTTTCTATGACTTTGCGCTTC | -0.192
TTTAGCTACAGTACAAAGGATA | -0.909
TTCAGGACTTCAATTCTGCTTC | -0.0905
AACATTTTTCTGCAGAAGCTGG | -0.95
TGTAGTTCCAGTCTTCATCAGA | -0.66
